Screening results: PubChem BioAssay, several laboratories
CF NFkB block: cystic fibrosis NF-kB activation inhibition; AID 588850; inhibition, % at 5 µM; hit rate 0.86% among 360,000; KKLEB NF-kB-GFP reporter, PAF-induced, GFP fluorescence overnight;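 active = at least 50% inhibition at 5 µM, scaled per plate between neutral and stimulator controls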;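 also: PAF is a Pseudomonas aeruginosa culture filtrate used as stimulus; plate controls were PAF-stimulated DMSO wells for no effect and unstimulated DMSO wells for full effect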
KKLEB cytotox: CF airway cell cytotoxicity counter-screen. KKLEB CF airway cells viability, ATPlite luminescence, overnight; active compounds read low; cells stimulated with P. aeruginosa culture filtrate. activity change (cytotoxicity), % at 5 µM. hit rate 0.36% among 360,000. AID 602141;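 active = corrected activity change at or below -50% at 5 µM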
Mdm2 MdmX PPI: inhibitors of human Mdm2/MdmX interaction. AID 485346. inhibition, % at 8 µM. SaOS-2 split-luciferase Mdm2/MdmX complementation, luminescence. hit rate 3% among 330,000. O15151+Q00987;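 active = inhibition of at least 50% at 8 µM in the primary screen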
HIF-2a block: inhibitors of HIF-2a; 786-0 RCC cells HIF-2a reporter, luciferase luminescence, overnight; inhibition, % at 18.8 µM; hit rate 0.72% among 360,000;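 active = inhibition of the luminescence signal of 40% or more relative to plate controls, in a single-dose primary screen at 18.75 µM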
Peg3 prom inh-1: Peg3 promoter activity inhibition | HeLa PEG-Prom luciferase reporter, luminescence, overnight | inhibition, % at 20 µM | hit rate 1.7% among 360,000 | AID 588405;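 active = inhibition of at least 50% at 20 µM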
ABHD5-PLIN5 inh: blocks binding of human ABHD5 to perilipin-5. Split G. princeps luciferase complementation, luminescence, 4 h. hit rate 0.78% among 360,000. AID 602281. inhibition, % at 4 µM. Q00G26+Q8WTS1;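 active = inhibition above the mean inhibition across every tested compound plus 3 SD, cut at about 22% in these data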;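 also: 0% = DMSO only wells and the 100% control is not disclosed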
Target sequence (Q00G26 whole entry, looked up): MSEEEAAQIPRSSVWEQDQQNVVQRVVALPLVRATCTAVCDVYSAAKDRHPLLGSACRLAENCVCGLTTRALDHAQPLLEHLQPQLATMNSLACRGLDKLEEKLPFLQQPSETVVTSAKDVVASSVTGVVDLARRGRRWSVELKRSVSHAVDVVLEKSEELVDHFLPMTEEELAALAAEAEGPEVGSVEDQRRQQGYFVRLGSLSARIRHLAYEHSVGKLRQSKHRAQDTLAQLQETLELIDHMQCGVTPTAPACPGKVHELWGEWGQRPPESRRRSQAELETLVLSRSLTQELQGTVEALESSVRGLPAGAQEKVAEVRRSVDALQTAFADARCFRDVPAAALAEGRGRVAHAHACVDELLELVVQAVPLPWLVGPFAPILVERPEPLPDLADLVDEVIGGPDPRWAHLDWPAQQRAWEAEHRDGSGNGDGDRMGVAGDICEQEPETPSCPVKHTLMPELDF
Target sequence (Q8WTS1 whole entry, looked up): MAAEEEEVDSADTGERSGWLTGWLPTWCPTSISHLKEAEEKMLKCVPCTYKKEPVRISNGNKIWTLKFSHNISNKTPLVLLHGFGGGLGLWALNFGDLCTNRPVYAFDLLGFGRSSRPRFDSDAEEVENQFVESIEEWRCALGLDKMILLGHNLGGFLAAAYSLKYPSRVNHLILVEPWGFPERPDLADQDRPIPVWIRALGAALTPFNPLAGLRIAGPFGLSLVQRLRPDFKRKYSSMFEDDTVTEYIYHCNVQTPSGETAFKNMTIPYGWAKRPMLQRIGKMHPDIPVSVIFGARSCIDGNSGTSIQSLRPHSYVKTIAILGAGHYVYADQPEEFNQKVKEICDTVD
Peg3 prom inh-2: Peg3 promoter inhibition confirmation | shares compounds with Peg3 prom inh-1 | HeLa PEG-Prom luciferase reporter, luminescence, overnight | inhibition, % at 20 µM | hit rate 84% among 1,300 | AID 602417;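 active = at 20 µM dose, 40% or more inhibition averaged across four replicates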
Active calls of the source: *; x = no result shown; ! = not confirmed by another sample. In the library only some 4.6% were active in any assay of this set; here they are far more common.

SMILES | CF NFkB block | KKLEB cytotox | Mdm2 MdmX PPI | HIF-2a block | Peg3 prom inh-1 | ABHD5-PLIN5 inh | Peg3 prom inh-2
c1cncc(-c2nc(NCC3COc4ccccc4O3)c3ccccc3n2)c1 (stereo not drawn) | -14.3 | 0.2 | 48.8 | 14.0 | 58.4* | 12.8 | 68.3*
CCn1c(CC(=O)Nc2ccc(C)c(Cl)c2)nnc1SCc1ccc(Cl)c(Cl)c1 | -8.3 | 11.5 | -6.8 | -6.2 | 17.9 | -4.7 | x
Cc1c(OCC(=O)NC2CCN(Cc3ccccc3)CC2)ccc2c3c(c(=O)oc12)CCC3 | -18.5 | 3.1 | 24.3 | -9.5 | 18.5 | -8.2 | x
COC(=O)C[C@H](NC(=O)Cn1cc(C)c(=O)[nH]c1=O)C(=O)OC | 4.7 | -2.7 | x | 7.3 | 2.7 | -4.3 | x
Cc1ccc[n+](CC(=O)Nc2cc(C(F)(F)F)ccc2Cl)c1 | -0.9 | -1.0 | -7.3 | 13.2 | -5.4 | -8.0 | x
O=C(COc1ccccc1[N+](=O)[O-])Nc1ccc2oc(=O)ccc2c1 | -23.0 | -2.6 | 32.2 | -5.1 | -4.3 | 4.0 | x
NCc1csc(Nc2ncccn2)n1 | 9.6 | 1.4 | x | 9.1 | 18.4 | -1.2 | x
CCN(CCN(C)C)C(=O)C1CCN(S(=O)(=O)c2c(C)noc2/C=C/c2ccccc2F)CC1 | 12.8 | -4.3 | 4.0 | -1.7 | 90.0* | 11.8 | 51.2*
O=C(c1cnc(N2CCN(c3ncccn3)CC2)c2ccccc12)N1CCN(c2ncccn2)CC1 | -4.1 | -0.2 | -17.2 | 7.1 | 60.2* | -0.1 | 34.4
Cc1cc(C)c(NC(=O)CSc2nc3ccc(NC(=O)CSc4nnnn4-c4ccccc4)cc3s2)c(C)c1 | 70.7* | -66.7* | 14.0 | 10.2 | 83.8* | 1.1 | 13.4
CC(C)[C@H](NC(=O)N1CCn2c1nc1ccccc12)C(=O)NCC1CCCO1 (stereo partly drawn) | -14.3 | -21.6 | 7.0 | 2.1 | -6.7 | 5.6 | x
CCOC(=O)c1cnc2c(cnn2C)c1NCCCN(C)C | -17.3 | -0.3 | 15.3 | 0.5 | 62.0* | 1.6 | 55.8*
N=c1n(CCN2CCOCC2)c2ccccc2n1CC(=O)c1cccc([N+](=O)[O-])c1 | -17.0 | -4.8 | 9.3 | -0.8 | 15.0 | 7.5 | x
CC(=O)OCCN(C)c1cc(SC(C)C)c2nonc2c1[N+](=O)[O-] | 4.4 | 6.1 | 15.0 | 12.6 | 19.1 | -6.0 | x
COc1ccc2c(c1OC)C(CC(C)=O)N1CCc3cc4c(cc3C1C2=O)OCO4 (stereo not drawn) | -9.9 | -4.8 | x | -13.6 | -3.8 | -5.2 | x
COc1ccc(S(=O)(=O)N2CCOCC2)cc1NC(=O)CCNC(=O)c1ccc([N+](=O)[O-])cc1 | -14.7 | 18.5 | -5.6 | 11.3 | 11.9 | -0.3 | x
Cc1ccc(S(=O)(=O)CCSC(=N)N)cc1 | 1.6 | -6.2 | 9.9 | -3.8 | 54.7* | 1.0 | 47.4*
COc1cc(NC(=O)c2nccn2C)cc(C(=O)Nc2cccc(C(F)(F)F)c2)c1 | 8.1 | -6.6 | 33.9 | -24.2 | 53.3*! | 8.8 | 33.2
Cc1cc(C)c(S(=O)(=O)ON2C(=O)c3ccccc3C2=O)cc1C | -1.5 | 2.5 | 2.5 | 38.9 | 69.9* | 7.3 | 40.8*
CCCCCCN1C=C/C(=C\C=C(C#N)C#N)c2ccccc21 | 20.5 | -27.0 | 38.9 | 34.1 | 56.0* | 6.4 | 44.9*
CC1(C(=O)O)CCC(C(=O)Nc2cccc(F)c2)C1(C)C (stereo not drawn) | 0.7 | 1.2 | 13.9 | 13.4 | 14.9 | 3.5 | x
CCN1C/C(=C/c2ccc(N3CCOCC3)cc2)C(=O)/C(=C/c2ccc(N3CCOCC3)cc2)C1 | -16.7 | 2.6 | x | 93.2* | 101.2* | 58.4* | 97.1*
O=C(c1ccc(Cl)c(S(=O)(=O)N2CCCCCC2)c1)N1CCCCC1 | -16.7 | -1.6 | -2.9 | -55.3 | -21.5 | -13.2 | x
CC(=O)Oc1ccc(C2=Cc3ccc(OC(C)=O)cc3OC2C)cc1 (stereo not drawn) | -3.8 | 8.6 | x | -168.1 | -85.4 | -0.8 | x
C[C@@H]1CC=C[C@@H]2[C@H]1C(=O)N(Cc1ccccc1)[C@H]2c1ccccc1Br | 21.4 | -4.0 | 1.6 | 1.0 | 26.5 | 1.9 | x
SMILES | CF NFkB block | KKLEB cytotox | Mdm2 MdmX PPI | HIF-2a block | Peg3 prom inh-1 | ABHD5-PLIN5 inh | Peg3 prom inh-2
CC(C)CNC(=O)[C@H](Cc1ccccc1)NC(=O)c1cccs1 | -3.5 | 5.5 | -11.2 | 8.8 | 12.0 | -10.3 | x
CN(C)CCNC(=O)c1cccc2nc3cccc(F)c3nc12 | -32.0 | -2.7 | x | -4.2 | 105.0* | 0.0 | 98.5*
CCOc1ccc2nc(NC(=O)c3cccc(-c4cc5ccccc5oc4=O)c3)sc2c1 | 50.4* | -58.2* | x | -53.2 | 89.0* | -2.6 | -8.8
COc1cc(C(C)=O)ccc1OCC(O)CNCC(O)c1ccccc1 (stereo not drawn) | 7.0 | 2.5 | -23.8 | 7.2 | 3.5 | -3.5 | x
O=C(CN(c1ccc(Cl)cc1)S(=O)(=O)c1ccc(Cl)c([N+](=O)[O-])c1)NCCc1ccccc1 | -8.7 | -0.8 | 30.4 | 6.9 | 86.8* | 2.9 | 31.1
Cc1ccc(NC(=O)CN2CCCC2c2cccn2C)cc1C (stereo not drawn) | -13.1 | 10.0 | 20.4 | -20.5 | -9.2 | 4.7 | x
CSc1ncc(Cl)c(C(=O)Nc2ccc(NC(C)=O)cc2)n1 | -15.7 | 8.1 | 31.3 | -5.2 | -3.9 | -2.3 | x
NC(C(=O)O)C1ON=C(Cl)C1O (stereo not drawn) | -1.3 | -2.7 | x | -7.6 | 59.0* | -0.7 | 62.0*
COc1ccc(C2NC3=C(CCC3)C3(C#N)C4(N=C(N)C23C#N)OCCO4)cc1 (stereo not drawn) | -19.2 | 9.4 | -15.8 | 37.9 | 67.1* | -7.8 | 29.5
CCCn1c(=N)n(CC(=O)c2ccc(Cl)cc2)c2ccccc21 | -10.9 | -6.3 | 6.0 | 6.6 | 65.8* | -3.1 | 60.1*
Cc1ccc(-c2nn(-c3ccccc3)cc2C(=O)N2CCN(c3ccccn3)CC2)cc1 | 29.1 | -5.1 | 14.0 | -25.5 | 3.2 | 1.8 | x
CCOc1ccccc1NC(=O)c1oc2ccccc2c1NC(=O)C1CCCO1 (stereo not drawn) | -4.3 | -3.4 | 6.7 | 6.4 | 73.7* | -0.4 | 39.9
CCN(CC)CCSc1nnc2c3cc(C)ccc3n(Cc3ccccc3)c2n1 | -30.8 | -6.4 | 30.1 | 14.5 | 63.9* | 5.2 | 46.3*
O=[N+]([O-])c1ccc(CN2[C@H](COCc3ccccc3)[C@@H](N3CCCC3)CS2(=O)=O)cc1 | 5.0 | -18.9 | x | -3.7 | 11.6 | 2.0 | x
CCC(=O)NCCCCCCNC(=O)CC | 8.4 | 10.9 | 11.5 | 8.8 | 9.1 | 2.0 | x
O=C(C1CCCCC1)N1CCC2CC1c1cc(Cl)ccc12 (stereo not drawn) | -3.2 | -1.5 | x | 13.4 | 3.7 | 4.6 | x
O=C(NC(c1ccc(F)cc1)c1ccc2ccccc2n1)C1CCN(Cc2cccc(C(F)(F)F)c2)CC1 (stereo not drawn) | 38.3 | -25.2 | x | -52.2 | 77.7* | 2.9 | 84.7*
O=C(CCCN1C(=O)/C(=C/c2ccccc2Cl)SC1=S)NNC(=O)c1ccc(Cl)cc1Cl | 2.7 | -8.4 | 45.6 | 73.4* | 65.9* | 5.5 | 42.7*
COc1ccc(N=CC2=C(O)c3ccccc3C2=O)c(OC)c1 | -14.6 | -77.3* | 29.2 | 55.3* | 74.2* | -0.9 | 21.1
